Screens as filed in PubChem.
This is a sample that favours compounds with a hit; in the whole collection about 1.2% have one here.
RGS4-Gao reg: modulators of RGS4 binding to Galphao, primary screen, biochemical, multiplexed bead flow cytometry; binding response (% of control), % at 10 µM; Guanine nucleotide-binding protein G(o) subunit alpha (Homo sapiens), P09471; hit rate 0.33% among 220,000; AID 1415, 2008; actives lie on both sides; in the data active = binding response below about 49% or above about 150%; inactive = in between;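 note: fluorescent Galphao activated with aluminum fluoride binding bead-coupled RGS4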
Target sequence (P09471 whole entry, looked up): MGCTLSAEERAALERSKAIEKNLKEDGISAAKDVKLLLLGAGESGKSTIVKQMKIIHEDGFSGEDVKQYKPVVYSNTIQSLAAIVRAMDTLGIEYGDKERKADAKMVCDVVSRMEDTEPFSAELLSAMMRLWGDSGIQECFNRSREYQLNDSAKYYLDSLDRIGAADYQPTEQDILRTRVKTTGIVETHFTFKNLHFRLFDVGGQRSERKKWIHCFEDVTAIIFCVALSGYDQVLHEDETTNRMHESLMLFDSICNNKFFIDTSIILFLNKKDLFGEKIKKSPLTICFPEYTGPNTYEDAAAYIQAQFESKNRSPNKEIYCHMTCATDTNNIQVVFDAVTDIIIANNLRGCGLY
RGS16-Gao: modulators of RGS16 binding to Galphao, primary screen, biochemical, human proteins, multiplexed bead flow cytometry | Regulator of G-protein signaling 16 (Homo sapiens) + Guanine nucleotide-binding protein … | bead-based flow cytometry RGS16-Galphao binding, fluorescence; actives lie on both sides | binding response (% of control), % at 10 µM | hit rate 0.38% among 220,000;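 note: Galphao activated by GDP with aluminum fluoride before binding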
Target sequence (O15492 whole entry, looked up): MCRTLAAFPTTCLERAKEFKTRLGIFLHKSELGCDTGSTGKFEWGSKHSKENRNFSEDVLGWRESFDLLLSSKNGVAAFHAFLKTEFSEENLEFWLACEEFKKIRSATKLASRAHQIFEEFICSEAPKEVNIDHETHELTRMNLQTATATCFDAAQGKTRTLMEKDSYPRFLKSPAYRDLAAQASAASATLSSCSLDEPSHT
Target sequence (P09471 whole entry, looked up): as the sequence (P09471 whole entry, looked up) above
RGS8-Gao: RGS8-Galphao binding modulators, primary screen, biochemical, multiplexed bead flow cytometry; hit rate 0.34% among 220,000; actives lie on both sides; response (percent of control binding), % at 10 µM; Guanine nucleotide-binding protein G(o) subunit alpha (Homo sapiens), P09471; in the data active = response below about 60% or above about 140%; inactive = in between;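 note: Galphao activated as the GDP aluminium fluoride complex binding bead-coupled RGS8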
GSH bead fluor: compound fluorescence on glutathione beads, profiling panel, artefact control, biophysical, 488/530 nm, flow cytometry. GSH beads flow cytometry, compound fluorescence 488/530 nm; stronger effect = higher value. fluorescence (KMESF) at 10 µM. hit rate 0.25% among 190,000. AID 1776, 2009; in the data active = fluorescence above about 89;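 note: glutathione beads carrying GST-tagged Bcl family fusion proteins plus one bare bead set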
Avidin bead fluor: green autofluorescence of compounds with avidin beads – biophysical, 488/530 nm, flow cytometry, artefact control, profiling panel | compound fluorescence 488/530 nm; stronger effect = higher value | hit rate 0.38% among 220,000 | AID 1775, 2009 | fluorescence (KMESF) at 10 µM; in the data active = fluorescence above about 47
RGS7-Gao: RGS7-Galphao binding modulators, primary screen, biochemical, multiplexed bead flow cytometry | Guanine nucleotide-binding protein G(o) subunit alpha (Homo sapiens), P09471 | actives lie on both sides | binding response (% of control), % at 10 µM | hit rate 0.35% among 220,000 | AID 1439, 2008; in the data active = binding response below about 49% or above about 150%; inconclusive = no clear call, values can overlap the other calls; inactive = in between;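 note: fluorescent Galphao held in activated GDP-AlF4 state binding bead-coupled RGS7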
RGS4-Gao HTS: modulators of RGS–Galpha-o binding, primary screen, biochemical, multiplexed beads, flow cytometry, RGS4/7/8/16/19; RGS4–Galpha-o binding response, % at 10 µM; multiplexed bead flow cytometry; hit rate 99% among 1,600; AID 1504, 2009; shares compounds with RGS16-Gao;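 note: fluorescently labeled Galpha-o bound to GDP with aluminium fluoride binding biotinylated RGS beads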
Biotin-avidin: disruption of biotin probe capture by avidin, counter-screen for RGS protein interaction modulators, biochemical, flow cytometry, bead-based | shares compounds with RGS16-Gao | streptavidin beads, fluorescein-biotin binding | inhibition, % at 10 µM | 1,700 tested, under 10 active;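 active = inhibition above 50%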;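 note: median green fluorescence of gated singlet beads compared with DMSO control wells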
RGS8-Gao single: RGS8-Galphao binding modulators, confirmation, biochemical, multiplexed bead flow cytometry, single concentration; shares compounds with RGS16-Gao; binding response (% of control), % at 10 µM; bead-based flow cytometry RGS8-Galphao binding, fluorescence; actives lie on both sides; hit rate 3% among 1,700; in the data active = binding response below about 72% or above about 130%; inactive = in between;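 note: Galphao activated as GDP AlF4 complex before binding bead RGS8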
RGS7-Gao confirm: RGS7-Galphao binding modulators, confirmation, biochemical, multiplexed bead flow cytometry, single concentration; shares compounds with RGS16-Gao; bead-based flow cytometry RGS7-Galphao binding; actives lie on both sides; response (percent of control binding), % at 10 µM; hit rate 7.8% among 1,700; in the data active = response below about 75% or above about 130%; inactive = in between;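 note: fluorescent Galphao activated with GDP and aluminum fluoride binding bead-coupled RGS7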
RGS16-Gao single: modulators of RGS16-Galphao protein binding, confirmation, biochemical, single concentration, multiplexed bead flow cytometry; shares compounds with RGS16-Gao; hit rate 4% among 1,700; AID 1838, 2009; bead-based flow cytometry; actives lie on both sides; response (% of control binding), % at 10 µM; in the data active = response below about 74% or above about 130%; inactive = in between;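 note: Galphao activated as the GDP aluminium fluoride complex binding bead-coupled RGS16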
RGS4-Gao confirm: modulators of RGS4-Galphao protein binding, confirmation, biochemical, single concentration, multiplexed bead flow cytometry. shares compounds with RGS16-Gao. actives lie on both sides. binding response (% of control), % at 10 µM. hit rate 4% among 1,700; in the data active = binding response below about 74% or above about 130%; inactive = in between
RGS19-Gao single: regulators of RGS19-Galphao binding, confirmation, biochemical, single point, multiplexed bead flow cytometry. hit rate 5% among 1,700. response (percent of control binding), % at 10 µM. bead-based flow cytometry RGS19-Galphao binding; actives lie on both sides. shares compounds with RGS16-Gao; in the data active = response below about 50% or above about 160%; inactive = in between
Hits are given with their value; i = inactive; ? = inconclusive; nt = not tested or not shown; [ ] = remark or other dose. Unless noted, the rule behind the calls is not given here.

SMILES	RGS4-Gao reg	RGS16-Gao	RGS8-Gao	GSH bead fluor	Avidin bead fluor	RGS7-Gao	RGS4-Gao HTS	Biotin-avidin	RGS8-Gao single	RGS7-Gao confirm	RGS16-Gao single	RGS4-Gao confirm	RGS19-Gao single
O=C(CCSCc1cccc(Cl)c1)NC1CCCC1	i	i	i	i	i	i	nt	nt	nt	nt	nt	nt	nt
Cc1ccc(N(CC(=O)N2CCN(C3CCCCC3)CC2)S(=O)(=O)c2cccnc2)cc1	i	260[activator]	i	i	i	i	109	nt	nt	nt	nt	nt	nt
COc1ccccc1NS(=O)(=O)c1cc(NC(=O)c2cnccn2)ccc1N1CCOCC1	i	i	i	nt	i	?	nt	nt	nt	nt	nt	nt	nt
Cc1noc(C)c1S(=O)(=O)NC1CCN(Cc2ccccc2)CC1	i	183[activator]	i	i	i	i	108	nt	nt	nt	nt	nt	nt
CCN(CC)c1ccc(CNc2nc3ccccc3n2CC)cc1	i	i	i	nt	i	?	nt	nt	nt	nt	nt	nt	nt
O=C(/C=C/c1ccccc1)OCCCN=C1NS(=O)(=O)c2ccccc21	i	i	i	i	i	i	nt	nt	nt	nt	nt	nt	nt
Cc1nn(CCCC(=O)N2CCN(c3ccc(F)cc3)CC2)c(C)c1[N+](=O)[O-]	25	15	18	i	i	19	nt	i	i	i	i	i	i
Cc1cc(=O)oc2cc(OC(=O)c3cncc(Br)c3)ccc12	i	i	i	i	i	i	nt	nt	nt	nt	nt	nt	nt
CC(NC(=S)Nc1ccccc1C(F)(F)F)C1CC2CCC1C2 (stereo not drawn)	i	i	i	i	i	i	nt	nt	nt	nt	nt	nt	nt
Cc1oc(-c2ccc(Cl)cc2)nc1CSCC(=O)NCCCN1CCOCC1	187.1[activator]	227.9[activator]	i	i	i	164.0[activator]	nt	i	i	i	i	i	i
COc1ccc(S(=O)(=O)N2CCN(CCC(=O)Nc3ccccc3F)CC2)cc1	nt	nt	nt	i	nt	nt	nt	i	i	i	i	i	i
COc1ccc(C(c2nnnn2C2CCCC2)N2CCC(C)CC2)c(OC)c1 (stereo not drawn)	188[activator]	nt	nt	i	nt	174[activator]	nt	i	i	i	i	i	i
COC(=O)Nc1ccc(S(=O)(=O)N2CCCC(C(=O)O)C2)cc1 (stereo not drawn)	i	i	i	i	i	i	nt	nt	nt	nt	nt	nt	nt
CCOc1ccc(C(CC(=O)O)NC(=O)C(Sc2ccccc2)c2ccccc2)cc1 (stereo not drawn)	i	i	i	i	i	i	nt	nt	nt	nt	nt	nt	nt
O=C(COC(=O)c1ccc2[nH]c3c(c2c1)CCCC3)Nc1ccc(Cl)cc1Cl	i	182[activator]	i	i	i	i	107	i	i	i	i	i	i
S=c1[nH]cnc2scc(-c3ccc(Cl)cc3)c12	i	i	i	nt	i	?	nt	nt	nt	nt	nt	nt	nt
Cc1nnc(N2CCOCC2)c2nn(-c3ccccc3)c(C)c12	i	i	147[activator]	i	i	i	149	i	i	i	i	i	i
Cc1ccc([N+](=O)[O-])cc1NC(=O)Cc1ccc(F)cc1	nt	nt	nt	i	nt	nt	nt	i	i	i	i	i	i
NC(=O)c1ccc(NC(=O)c2ccc(CN3CCOCC3)cc2)cc1	nt	nt	nt	i	nt	nt	nt	i	i	i	i	i	i
COC(=O)c1ccc(C(=O)OC)c(NC(=O)CSc2ccccn2)c1	i	i	i	i	87	157.3[activator]	107.3	i	i	i	i	i	i
COc1ccc(S(=O)(=O)N2CCCCCC2)cc1N	i	i	i	i	i	i	nt	nt	nt	nt	nt	nt	nt
COC(=O)CC(NC(=O)Nc1ccc(C)cc1)c1cccc([N+](=O)[O-])c1 (stereo not drawn)	28.0	19.8	26.3	i	i	4.0	nt	i	i	i	i	i	i
CC1=CC=CN2CC(O)CN=C12 (stereo not drawn)	i	i	i	i	i	i	nt	nt	nt	nt	nt	nt	nt
CCOc1ccc(S(=O)(=O)N/N=C(\C)C2CCCCC2)cc1	i	14.3	i	i	i	i	101.2	i	i	i	i	i	i
Cc1ccc(N2CN=c3s/c(=C\c4ccccn4)c(=O)n3C2)cc1	i	i	60	i	i	48	51	i	i	i	i	i	i
SMILES	RGS4-Gao reg	RGS16-Gao	RGS8-Gao	GSH bead fluor	Avidin bead fluor	RGS7-Gao	RGS4-Gao HTS	Biotin-avidin	RGS8-Gao single	RGS7-Gao confirm	RGS16-Gao single	RGS4-Gao confirm	RGS19-Gao single
OCCN1CCN(c2cc(C(F)(F)F)nc3c(F)cccc23)CC1	-9.0	-6.6	11	nt	i	?	nt	i	i	i	i	i	i
CSc1ncccc1C(=O)OCC(=O)NC(C)C	i	i	i	i	i	?	nt	nt	nt	nt	nt	nt	nt
CCCC(C)C(=O)OCC(=O)NCc1ccc(OC)c(OC)c1 (stereo not drawn)	i	i	i	i	i	i	nt	nt	nt	nt	nt	nt	nt
CCOC(=O)C1(CCOC)CCN(Cc2cnc(-c3cccc(C)c3)nc2)CC1	i	i	i	i	i	i	nt	nt	nt	nt	nt	nt	nt
Cc1nc2ccc(F)cc2cc1C(=O)Nc1cccc(Cl)c1C	i	i	i	i	i	i	nt	nt	nt	nt	nt	nt	nt
COc1ccc(NC(=S)N2CCN(C(c3ccccc3)c3ccccc3)CC2)cc1OC	i	185[activator]	i	i	i	i	105	i	i	i	i	i	i
COc1ccc(-c2cc(C(F)(F)F)nc(SCC(=O)N(C)Cc3cn(C)nc3C)n2)cc1OC	i	0.0	i	i	i	i	78	i	i	i	i	i	i
CC(C(=O)NC(=O)NCc1ccccc1)N1C(=O)c2ccccc2C1=O (stereo not drawn)	i	nt	nt	i	nt	nt	nt	i	i	i	i	i	i
O=C(NC(=S)NCCOCc1ccc(Cl)cc1)c1cccnc1	i	16	i	i	i	i	89	i	i	i	i	i	i
